Assay results: PubChem BioAssay (NCATS)
Several values for one entry are separate records, joined by “and”; a condition that tells them apart may be missing. Equal entries are not always repeated. Inconclusive results are not listed. Activity calls are given as the source filed them. Calls follow the shape of the dose curve; as a rule, active = well fitted curve in the direction sought with a large enough effect; inconclusive = small, poorly fitted or top-dose-only effect, or another doubt; inactive = no such curve, though single readings can be large; an effect the other way counts as inactive or inconclusive.

Tests used:
CAOV3 = experiment: Primary qHTS to identify gynecologic anti-cancer compounds using libraries of approved drugs and bioactive compounds (AID 1345084); details: Gynecologic cancer cell panel viability, ATPlite luminescence, 48 h; series mostly up to 57.5 µM; also: nearly all actives have a fitted effect of over 55% in size
In short: (§1)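 Cells, 1,000 per well, plated 16 h, then exposed 48 h at 37 C to compounds. Viability by ATPlite luminescence after 15 min at room temperature.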

CASKI = experiment: as above; details: Gynecologic cancer cell panel viability, ATPlite luminescence, 48 h; series mostly up to 57.5 µM
In short: as §1

Es-2 = experiment: as above; details: Gynecologic cancer cell panel viability, ATPlite luminescence, 48 h; series mostly up to 57.5 µM
In short: as §1

HeLa = experiment: as above; details: Gynecologic cancer cell panel viability, ATPlite luminescence, 48 h; series mostly up to 57.5 µM
In short: as §1

Hek293T = experiment: as above; details: Gynecologic cancer cell panel viability, ATPlite luminescence, 48 h, control line for the selectivity index; series mostly up to 57.5 µM
In short: as §1

JEG-3 = experiment: as above; details: Gynecologic cancer cell panel viability, ATPlite luminescence, 48 h; series mostly up to 57.5 µM
In short: as §1

OV90 = experiment: as above; details: Gynecologic cancer cell panel viability, ATPlite luminescence, 48 h; series mostly up to 57.5 µM
In short: as §1

PA-1 = experiment: as above; details: Gynecologic cancer cell panel viability, ATPlite luminescence, 48 h; series mostly up to 57.5 µM
In short: as §1

SKOV3 = experiment: as above; details: Gynecologic cancer cell panel viability, ATPlite luminescence, 48 h; series mostly up to 57.5 µM
In short: as §1

Tov-21-G = experiment: as above; details: Gynecologic cancer cell panel viability, ATPlite luminescence, 48 h; series mostly up to 57.5 µM
In short: as §1

Tov112D = experiment: as above; details: Gynecologic cancer cell panel viability, ATPlite luminescence, 48 h; series mostly up to 57.5 µM
In short: as §1

[1] = Drug repurposing screens with cells derived from glioblastoma tumor samples (AID 1345199); details: GBM patient neurospheres viability, ATP luminescence, 48 h; also: nearly all actives have a fitted effect of over 40% in size
In short: (§2)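 Four patient lines of CD133+ GBM neurospheres were screened at several concentrations; hits were retested in those lines plus three slower-growing GBM lines, using 48-hour treatment and ATP-based viability.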

astro = experiment: as above; details: viability, ATP luminescence, 48 h; series mostly up to 45.9 µM
In short: as §2

[2] = at 45.9 µM (top of the series), tumour line B
[3] = at 45.9 µM (top of the series), tumour line D
[4] = at 46.1 µM (top of the series), tumour line C
[5] = at 20 µM (top of the series), tumour line C
[6] = at 21.2 µM (top of the series), tumour line B
[7] = at 21.2 µM (top of the series), tumour line D
[8] = at 21.3 µM (top of the series), tumour line A
[9] = at 46 µM (top of the series), tumour line A
% is scaled to controls: 0 for no effect and ±100 for the full control effect.

CC(=O)O[C@H]1C[C@@]2(C)[C@@H](C[C@@H](O)[C@H]3[C@@]4(C)CC[C@@H](O)[C@@H](C)[C@@H]4CC[C@@]32C)/C1=C(\CCC=C(C)C)C(=O)O
inactive: Potency (CAOV3) | Potency (CASKI) | Potency (Es-2) | Potency (HeLa) | Potency (Hek293T) | Potency (JEG-3) | Potency (OV90) | Potency (PA-1) | Potency (SKOV3) | Potency (Tov-21-G) | Potency (Tov112D) | activity, negative = cell killing [1, 2] -17.2% | activity, negative = cell killing [1, 3] 1.56% | activity, negative = cell killing [1, 4] -26.3%

O=C(O)Cc1ccc2c(c1)C(=O)c1ccccc1CO2
inactive: Potency (CAOV3) | Potency (CASKI) | Potency (Es-2) | Potency (HeLa) | Potency (Hek293T) | Potency (JEG-3) | Potency (OV90) | Potency (PA-1) | Potency (SKOV3) | Potency (Tov-21-G) | Potency (Tov112D)

CNC(=O)c1c(I)c(NC(=O)CCCCC(=O)Nc2c(I)c(C(=O)O)c(I)c(C(=O)NC)c2I)c(I)c(C(=O)O)c1I
inactive: Potency (CAOV3) | Potency (CASKI) | Potency (Es-2) | Potency (HeLa) | Potency (Hek293T) | Potency (JEG-3) | Potency (OV90) | Potency (PA-1) | Potency (SKOV3) | Potency (Tov-21-G) | Potency (Tov112D)

CCNc1nc2c(ncn2[C@H]2C[C@H](O)[C@@H](CO)O2)c(=O)[nH]1
inactive: Potency (CAOV3) | Potency (CASKI) | Potency (Es-2) | Potency (HeLa) | Potency (Hek293T) | Potency (JEG-3) | Potency (OV90) | Potency (PA-1) | Potency (SKOV3) | Potency (Tov-21-G) | Potency (Tov112D)

O=C(O)Cc1ccc(-c2ccccc2)cc1
inactive: Potency (CAOV3) | Potency (CASKI) | Potency (Es-2) | Potency (HeLa) | Potency (Hek293T) | Potency (JEG-3) | Potency (OV90) | Potency (PA-1) | Potency (SKOV3) | Potency (Tov-21-G) | Potency (Tov112D) | activity, negative = cell killing [1, 5] 2.3% | activity, negative = cell killing [1, 6] -5.31% | activity, negative = cell killing [1, 7] -13.6% | activity, negative = cell killing [1, 8] -23.3%

Nc1ccc(C(=O)O)c(O)c1
inactive: Potency (CAOV3) | Potency (CASKI) | Potency (Es-2) | Potency (HeLa) | Potency (Hek293T) | Potency (JEG-3) | Potency (OV90) | Potency (PA-1) | Potency (SKOV3) | Potency (Tov-21-G) | Potency (Tov112D) | activity, negative = cell killing [1, 2] -5.49% | activity, negative = cell killing [1, 3] 3.71% | activity, negative = cell killing [1, 9] -9.87% | activity, negative = cell killing [1, 4] -6.08%

Fc1ccc2[nH]c(CN3CCN(c4ccccn4)CC3)cc2c1
inactive: Potency (CAOV3) | Potency (CASKI) | Potency (Es-2) | Potency (HeLa) | Potency (Hek293T) | Potency (JEG-3) | Potency (OV90) | Potency (PA-1) | Potency (SKOV3) | Potency (Tov-21-G) | Potency (Tov112D)

CC(=O)c1ccc(OCC(=O)N2CCCCC2)cc1
inactive: Potency (CAOV3) | Potency (CASKI) | Potency (Es-2) | Potency (HeLa) | Potency (Hek293T) | Potency (JEG-3) | Potency (OV90) | Potency (PA-1) | Potency (SKOV3) | Potency (Tov-21-G) | Potency (Tov112D) | activity, negative = cell killing [1, 2] -9.55% | activity, negative = cell killing [1, 3] -17.5% | activity, negative = cell killing [1, 9] -29.4% | activity, negative = cell killing [1, 4] -5.72%

CC(C)(C)c1nnc(NS(=O)(=O)c2ccc(N)cc2)s1
inactive: Potency (CAOV3) | Potency (CASKI) | Potency (Es-2) | Potency (HeLa) | Potency (Hek293T) | Potency (JEG-3) | Potency (OV90) | Potency (PA-1) | Potency (SKOV3) | Potency (Tov-21-G) | Potency (Tov112D)

Cc1ccc2c(n1)Oc1ccc(C(C)C(=O)OCC(=O)N(C)C)cc1C2 (stereo unspecified)
inactive: Potency (CAOV3) | Potency (CASKI) | Potency (Es-2) | Potency (HeLa) | Potency (Hek293T) | Potency (JEG-3) | Potency (OV90) | Potency (PA-1) | Potency (SKOV3) | Potency (Tov-21-G) | Potency (Tov112D) | activity, negative = cell killing [1, 2] -2.21% and -4.54% | activity, negative = cell killing [1, 3] -24.2% and -10.3% | activity, negative = cell killing [1, 4] -14.5% and 2.44%

CN(CCCOc1ccc(Cc2ccccc2)cc1)CCC(=O)O
inactive: Potency (CAOV3) | Potency (CASKI) | Potency (Es-2) | Potency (HeLa) | Potency (Hek293T) | Potency (JEG-3) | Potency (OV90) | Potency (PA-1) | Potency (SKOV3) | Potency (Tov-21-G) | Potency (Tov112D)

CN(C)[C@@H]1C(=O)C(C(=O)NCN2CCCC2)=C(O)[C@@]2(O)C(=O)C3=C(O)c4c(O)cccc4[C@@](C)(O)C3C[C@@H]12 (stereo partly specified)
inactive: Potency (CAOV3) | Potency (CASKI) | Potency (Es-2) | Potency (HeLa) | Potency (Hek293T) | Potency (JEG-3) | Potency (OV90) | Potency (PA-1) | Potency (SKOV3) | Potency (Tov-21-G) | Potency (Tov112D) | activity, negative = cell killing [1, 5] -9.38% | activity, negative = cell killing [1, 6] -5.39% | activity, negative = cell killing [1, 7] 11.2% | activity, negative = cell killing [1, 8] -7.96% | activity, negative = cell killing [1, 2] -10.2% | activity, negative = cell killing [1, 3] -31.8% | activity, negative = cell killing [1, 4] 27.9% | Potency (astro)

Nc1c(CC(=O)O)cccc1C(=O)c1ccc(Br)cc1
inactive: Potency (CAOV3) | Potency (CASKI) | Potency (Es-2) | Potency (HeLa) | Potency (Hek293T) | Potency (JEG-3) | Potency (OV90) | Potency (PA-1) | Potency (SKOV3) | Potency (Tov-21-G) | Potency (Tov112D) | activity, negative = cell killing [1, 2] -6.17% | activity, negative = cell killing [1, 3] -6.69% | activity, negative = cell killing [1, 9] -19.8% | activity, negative = cell killing [1, 4] 10.2% | Potency (astro)

NS(=O)(=O)c1ccc(-n2nc(C(F)(F)F)cc2-c2ccc(Cl)cc2)cc1
inactive: Potency (CAOV3) | Potency (CASKI) | Potency (Es-2) | Potency (HeLa) | Potency (Hek293T) | Potency (JEG-3) | Potency (OV90) | Potency (PA-1) | Potency (SKOV3) | Potency (Tov-21-G) | Potency (Tov112D)

CCCCCCCC/C=C/C(=O)O
inactive: Potency (CAOV3) | Potency (CASKI) | Potency (Es-2) | Potency (HeLa) | Potency (Hek293T) | Potency (JEG-3) | Potency (OV90) | Potency (PA-1) | Potency (SKOV3) | Potency (Tov-21-G) | Potency (Tov112D)
